DT40 TDP1 no CPT: qHTS for Inhibitors of human tyrosyl-DNA phosphodiesterase 1 (TDP1): qHTS in cells in absence of CPT; hit rate 15% among 420,000; DT40 Tdp1-/- hTDP1 cells, no CPT, ATP luminescence, 48 h; AID 686978, 2013; Potency, µM (top dose mostly 46.2 µM), usual class: inhibitors; further: nearly all actives have a fitted effect of over 55% in size
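Compound effects on proliferation are scored in DT40 Tdp1-/-;hTDP1 cells in the absence of CPT. ATP levels (CellTiter-Glo luminescence) are recorded after a ≥48 hr, 37 °C incubation.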
ASM inhibitor: human S-ASM enzyme inhibition; P17405; placental ASM, HMU-PC fluorogenic substrate, 60 min; Potency, µM (titrated, usually from 57.5 µM), usual class: inhibitors; hit rate 0.006% among 340,000; AID 504937
Target sequence (P17405 47-631 limits assumed): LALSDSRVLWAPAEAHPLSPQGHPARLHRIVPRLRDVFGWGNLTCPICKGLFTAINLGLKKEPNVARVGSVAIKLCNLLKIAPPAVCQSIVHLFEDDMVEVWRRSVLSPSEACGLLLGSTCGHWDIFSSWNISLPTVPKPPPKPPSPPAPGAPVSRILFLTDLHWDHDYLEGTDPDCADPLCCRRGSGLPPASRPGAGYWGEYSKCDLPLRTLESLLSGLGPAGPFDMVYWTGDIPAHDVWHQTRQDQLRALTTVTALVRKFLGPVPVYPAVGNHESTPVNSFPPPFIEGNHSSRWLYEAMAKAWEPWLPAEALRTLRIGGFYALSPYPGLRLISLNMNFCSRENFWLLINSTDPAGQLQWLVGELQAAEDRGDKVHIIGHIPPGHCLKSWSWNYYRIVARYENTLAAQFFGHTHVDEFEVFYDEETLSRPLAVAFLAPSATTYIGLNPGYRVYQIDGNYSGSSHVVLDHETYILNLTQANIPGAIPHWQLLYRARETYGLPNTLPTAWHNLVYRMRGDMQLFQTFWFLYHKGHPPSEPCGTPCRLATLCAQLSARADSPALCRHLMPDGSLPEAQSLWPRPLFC
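Human placenta-derived ASM enzyme was preincubated with compound for 10 minutes at room temperature, then given fluorogenic substrate HMU-PC0 (9 uM final) for 60 minutes at 37 °C; a pH 10 stop preceded fluorescence reading at Ex 386/Em 447 nm.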
TGFb inhibitor: TGF-b pathway inhibition; HepG2 CAGA-GFP TGF-b/SMAD3 reporter, GFP fluorescence, 18 h; TGF-beta stimulated, 500 pg/mL final; Potency, µM (series often up to 46.1 µM), actives largely listed as inhibitors; hit rate 1.2% among 410,000; AID 588855; further: nearly all actives have a fitted effect of over 65% in size
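Using HEPG2 CAGA-GFP reporter cells at 1000 cells/well, we pinned test compounds, stimulated with recombinant TGF-beta (500 pg/mL final) and measured total well GFP after 18 h.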
HepG2 viability: HepG2 cytotoxicity, counter-screen for TGF-b inhibitors; Potency, µM (series often up to 46.1 µM), hits mostly cytotoxic; HepG2 CAGA-GFP viability, ATP luminescence, 18 h; hit rate 0.76% among 410,000
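CellTiter-Glo luminescence gave cytotoxicity after 18 hours at 37 degrees C. The cells were HepG2 CAGA-GFP in 1% FBS DMEM, stimulated with 500 pg/mL TGF-beta after compound addition. %Activity was normalised to no-cell wells (complete cell-killing) and DMSO (no toxicity), and curves were fitted and classified.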
IL-1B inflam inh: inhibitors of inflammasome signaling (IL-1 beta secretion); activity change, % at 57.5 µM; hit rate 4.7% among 360,000; THP-1 LPS/ATP IL-1B secretion, AlphaLISA, 16 h; stronger effect = lower value; in the data active means activity change below about -50%; inconclusive means mostly about -30% to -49%
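Secreted IL-1B measured by AlphaLISA bead assay after 16 h compound exposure of THP-1 cells; compounds (final up to 57.5 uM) added 1 h before LPS (250 ng/mL) and ATP (1.25 mM) stimulation; lower signal means less secretion.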
DT40 TDP1 CPT: growth inhibition of DT40 Tdp1-/-;hTDP1 cells with camptothecin (screen for TDP1 inhibitors) | hit rate 12% among 420,000 | Potency, µM (highest dose often 46.2 µM), actives largely listed as inhibitors | chicken DT40 Tdp1-/-;hTDP1 cells + 20 nM CPT, ATP luminescence, 48 h | AID 686979; further: nearly all actives have a fitted effect of over 55% in size
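Chicken DT40 Tdp1-/- cells stably complemented with human TDP1 were seeded at 400 cells/well in medium containing 20 nM camptothecin, exposed to pin-transferred compounds, and grown at 37 °C for at least 48 hr. Viability was read as ATP luminescence.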
A number is an active result; - = inactive; ? = inconclusive; . = no result given; [ ] = another dose, or the depositor's remark. Shown are actives, neighbours in structure and some others; about 19% of the full set was active somewhere. Unless noted, the call rests on the fitted dose curve; in most records, active means well fitted curve in the direction sought with a large enough effect; inconclusive means small, poorly fitted or top-dose-only effect, or another doubt; inactive means no such curve, though single readings can be large; an effect the other way counts as inactive or inconclusive.

SMILES	DT40 TDP1 no CPT	ASM inhibitor	TGFb inhibitor	HepG2 viability	IL-1B inflam inh	DT40 TDP1 CPT
CCOc1ccc(S(=O)(=O)/N=C(/Nc2ccc(C(C)=O)cc2)c2ccccc2)cc1	13µM	-	?	-	-	23.1µM
CC1(C)CC(=O)c2cc(C(=O)NCCc3ccccc3)c(=O)[nH]c2C1	-	.	-	-	.	-
O=C(NC1CC1)c1cc(-c2ccc(Br)cc2)nc2ccccc12	15µM	-	-	-	-	?
COc1ccccc1Cc1c(-c2ccco2)nc2cc(C)c(Br)c(C)n12	23µM	.	.	.	-	?
CC1CN(c2cnn(C(C)C)c(=O)c2Cl)CC(C)O1 (stereo not drawn)	-	-	-	-	-	-
O=S(=O)(NCCNC/C=C/c1ccc(Br)cc1)c1cccc2cnccc12	23.6µM	.	.	.	.	18.7µM
O=C(Nc1ccc(N2CCN(C(=O)c3ccco3)CC2)c(Cl)c1)c1c(F)c(F)c(F)c(F)c1F	18µM	-	?	-	-90	15µM
Cc1ccc(C2N3CC4(C)CN2CC(c2ccccc2)(C3)C4=O)cc1 (stereo not drawn)	?	.	?	-	.	?
CCc1ccc(NC(=O)CSc2nc3nccnc3c(=O)n2CCc2c[nH]c3ccccc23)cc1	4.1µM	.	-	-	.	8.2µM
CC(=O)NC(=S)Nc1cc(C(F)(F)F)ccc1N1CCOCC1	?	-	?	-	-61	-
COc1cc(C2c3cc4c(cc3C(O)C3COCC23)OCO4)cc(OC)c1OC (stereo not drawn)	?	-	-	-	-	?
O=C(/C=C/c1ccccc1)Nc1ncn[nH]1	10.3µM	-	10µM	-	-108.3	7.31µM
CCOC(=O)C1C2C=CC3(CN(Cc4cccs4)C(=O)C13)O2 (stereo not drawn)	21µM	-	-	-	-	?
C[C@@H]1CN([C@@H](C)CO)C(=O)CCCn2cc(nn2)CO[C@H]1CN(C)S(=O)(=O)c1ccccc1C#N	-	.	-	-	-	-
O=C1NC[C@H](Cc2ccccc2)N(CC2CCN(CCc3ccccc3)CC2)C1=O	-	-	-	-	-	-
Cc1c(NS(=O)(=O)c2ccc(N)cc2)c(=O)n(-c2ccccc2)n1C	-	-	-	-	-	-
O=C(NCC(c1ccccc1)c1ccccc1)c1nn(-c2ccccc2Cl)nc1CO	23µM	.	-	-	.	?
CCCCOCCCNC(=O)C[C@@H]1C[C@@]2(C(=O)OC)CCCCC=C2N(Cc2ccc3c(c2)OCO3)C1=O	?	.	.	.	-	?
Cc1ccc(C2Cc3cc(O)c(O)cc3CN2)cc1 (stereo not drawn)	16µM	-	-	-	-	15µM
O=[N+]([O-])c1cc(CN2CCOCC2)c2cccnc2c1O	?	-	-	-	-	?
O=C(CNc1ccc(Br)cc1)Nc1ccc(S(=O)(=O)N2CCCCC2)cc1	29µM	.	?	-	-	?
O=C(CNC(=S)N(Cc1ccccc1)Cc1ccccc1F)NCCc1ccccc1	?	-	-	-	-	-
CCOC(=O)c1cccc(NC(=O)NC(C)c2c(-n3cccc3)sc3c2CCN(C)C3)c1 (stereo not drawn)	16µM	.	?	-	.	15µM
CCC(c1nc2ccccc2[nH]1)N(Cc1cccnc1)C(=O)c1cc(-c2ccccc2)on1 (stereo not drawn)	18.4µM	.	?	-	-	?
C[C@@H]1NC(=O)[C@@H](N)CNC(=O)[C@H](C2CCNC(N)=N2)NC(=O)/C(=C/NC(N)=O)NC(=O)[C@H](CNC(=O)C[C@@H](N)CCCN)NC1=O (stereo partly drawn)	-	.	.	.	.	-
SMILES	DT40 TDP1 no CPT	ASM inhibitor	TGFb inhibitor	HepG2 viability	IL-1B inflam inh	DT40 TDP1 CPT
Cc1cccc(-c2nc3ccccc3n2Cc2ccccc2)c1	5.17µM	.	?	-	.	?
CCCCCCCCn1c(N2CCN(c3cccc(Cl)c3)CC2)nc2c1c(=O)[nH]c(=O)n2C	?	-	-	-	-	?
COc1ccc(-c2c(=O)n(OCc3ccccc3[N+](=O)[O-])c3ccccc3[n+]2[O-])c(OC)c1	18µM	-	-	-	-	?
COc1ccc(S(=O)(=O)Nc2ccccc2OC)cc1C	-	-	-	-	-	-
O=C(c1cccs1)N(Cc1ccc(Cl)cc1)C1CCS(=O)(=O)C1 (stereo not drawn)	-	-	-	-	-	-
O=C(/C=C/c1ccccc1Cl)OCC(=O)N1CCc2ccccc21	-	.	-	-	-	-
COc1ccc(CNC(=O)CN(C(=O)c2cc3sccc3n2C)C2CCCC2)cc1	13µM	-	-	-	?	?
CC(C)(C)N1CSC(=S)N(Cc2ccccc2)C1	4.6µM	-	-	-	-	5.2µM
Cc1ccc(C(=O)NCCc2nnc3n2CCN(C(=O)c2ccnc(Cl)c2)CC3)cc1	-	.	.	.	.	-
O=C(CN1CCOCC1)Nc1ccccc1F	-	-	-	-	-	-
CCOC(=O)C1(Cc2cccc(F)c2)CCN(C(=O)c2cnc(C)cn2)CC1	-	-	-	-	-	-
C#Cc1ccc(NC(=O)C2(C)CCN2C(=O)C2(c3ccccc3)CC2)cc1 (stereo not drawn)	?	.	-	-	-	?
O=C(NCCCN1CCOCC1)C1CCN(S(=O)(=O)c2ccccc2)CC1	-	-	-	-	-	-
CCn1nc(C)c2c(-c3ccccc3)cc(=O)n(C(C)C(=O)NCc3ccc(C)cc3)c21 (stereo not drawn)	?	.	?	-	.	18µM
CCC1Oc2ccccc2N(CC(=O)NCCC2=CCCCC2)C1=O (stereo not drawn)	25.9µM	-	-	-	-	16.4µM
COc1ccc(-c2nc(NC(=O)C3=NN(c4cccc(C)c4)C(=O)CC3)sc2C)cc1	?	-	-	-	-	23µM
COc1ccccc1C(=O)C1CCCN(C(=O)c2ccccc2Cl)C1 (stereo not drawn)	?	-	-	-	-	?
COc1cccc(NC(=O)c2ccc(CNS(=O)(=O)c3ccc4c(c3)C(C)(C)C(=O)N4C)cc2)c1	23µM	.	-	-	.	?
Cc1ccc(C2CC(c3cccc(Cl)c3)n3nc(N)nc3N2)cc1 (stereo not drawn)	18µM	-	-	-	-	15µM
Cc1c(C(=O)NCc2ccccn2)sc2nc(-c3ccc(F)cc3)cn12	?	-	-	-	-	?
CCC1=Nc2cc(C(=O)NCc3ccco3)ccc2Sc2ccc(Cl)cc21	1µM	-	?	-	-	1.3µM
C=CCC1(CC=C)CCCN1C(=O)c1cc(COc2ccc(C)nc2)on1	0.92µM	-	?	-	-	2.59µM
O=C(CN1C(=O)NC2(CCCC2)C1=O)NCCc1ccc(Cl)cc1Cl	-	-	-	-	-	-
CCOc1ccc(-c2nc(SCC(=O)NCCCOC)c(-c3ccccc3)[nH]2)cc1	?	.	?	-	.	?
COCCNC(=O)c1ccc2c3n(nc2c1)-c1ccc(Cl)cc1CO3	20.6µM	-	-	-	-	?
CC1(C(=O)NS(=O)(=O)c2ccccc2C(F)(F)F)CCN1C(=O)CCc1ccccc1 (stereo not drawn)	-	.	-	-	-54	-

Screening data as filed in PubChem.
